The nature of experiment [1]: qHTS assay for small molecule agonists of the p53 signaling pathway (AID 651631; calls by dose curve; further: nearly all actives have a fitted effect of over 15% in size; further: potency means the concentration at half of the fitted maximal effect). A digest of the protocol:
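Readout was fluorescence from the LiveBLAzer FRET substrate, applied for 2 h at room temperature after 16 h compound exposure at 37 °C. Cells were the p53RE-bla HCT-116 line, with beta-lactamase driven by p53 response elements.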

Experiment [2] can be described thus: qHTS assay for small molecules that induce genotoxicity in human embryonic kidney cells expressing luciferase-tagged ATAD5 (AID 651632). Further: nearly all actives have a fitted effect of over 15% in size. Further: potency means the concentration at half of the fitted maximal effect. A digest of the protocol:
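Quantitative HTS in HEK293T expressing luciferase-tagged ATAD5, whose levels rise upon DNA damage. Exposure ran 16 hr at 37C and 5% CO2, with luminescence read 30 min after Amplite addition at room temperature.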

A short description of experiment [3]: qHTS assay for small molecule agonists of the p53 signaling pathway - cell viability (AID 651633; calls by dose curve; further: nearly all actives have a fitted effect of over 30% in size; further: potency means the concentration at half of the fitted maximal effect). A digest of the protocol:
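p53RE-bla cells were treated with compound for 16 hours at 37 C. Cytotoxicity was then measured as CellTiter-Glo luminescence after 30 min at room temperature.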
On the technique in general: qHTS replaces the single test concentration by a dilution series.

Experiment [4] is described as follows: qHTS assay for small molecule disruptors of the mitochondrial membrane potential - cell viability (AID 720634; calls by dose curve;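 further: human HepG2 liver cancer cells; series mostly up to about 83 µM; nearly all actives have a fitted effect of over 20% in size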). In short, it runs like this:
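ATP-based luminescent viability readout (CellTiter-Glo, 30 min, room temperature) in HepG2 cells multiplexed with the m-MPI membrane potential dye; compound exposure lasted 1 hr at 37 C.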

Experiment [5] in a line: qHTS assay to test for compound auto fluorescence at 590 nm (red) in HepG2 cells (AID 720674). In short, it runs like this: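 Fluorescence at 590 nm emission following 540 nm excitation was recorded from HepG2 wells one hour after compound transfer, with DMSO-only wells as vehicle and Rose Bengal sodium equivalency as the scale.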
A short description of experiment [6]: qHTS assay to test for compound auto fluorescence at 535 nm (green) in HepG2 cells (AID 720675).
Experiment [7] can be described thus: qHTS assay to test for compound auto fluorescence at 460 nm (blue) in HEK293 cells (AID 720678). In short, it runs like this: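 HEK293 cells (2,000/well, medium with 10% dialyzed FBS) attached 4-5 hr, then exposed to compound overnight at 37C, 5% CO2. Blue fluorescence read at 405/460 nm, with triamterene as reference fluorophore.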
Experiment [8] can be described thus: qHTS assay to test for compound auto fluorescence at 590 nm (red) in HEK293 cells (AID 720679). A digest of the protocol:
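HEK293 cells (2,000/well, 10% dialyzed FBS) attached 4-5 hr, then dosed with compound or DMSO and incubated overnight at 37C, 5% CO2. Red fluorescence read at 540/590 nm, Rose Bengal sodium as reference fluorophore.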

Experiment [9] is described as follows: qHTS assay for small molecule disruptors of the mitochondrial membrane potential (AID 720635). Further: potency means the concentration at half of the fitted maximal effect. In short, it runs like this: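 HepG2 cells exposed to compound 1 hr at 37C, then Mito-MPS dye 30 min. Ratio read of aggregate (540/590 nm) versus monomer (490/535 nm) fluorescence.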
Experiment [10] in a line: qHTS assay for small molecules that induce genotoxicity in human embryonic kidney cells expressing luciferase-tagged ATAD5 - cell viability (AID 651634; calls by dose curve; further: nearly all actives have a fitted effect of over 25% in size). A digest of the protocol: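 After 15.5 hr incubation with compound at 37C, 5% CO2, HEK293T ATAD5-luciferase cells received CellTiter-Fluor reagent; fluorescence intensity was quantified following 30 min at 37C.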

This note sets out measurements from PubChem BioAssay (Tox21).

A number with no mark means an inactive call. Inconclusive results are not listed. Active and inactive are the calls of the source. Unless noted, the call rests on the fitted dose curve; in most records, active means well fitted curve in the direction sought with a large enough effect in the repeat runs; inconclusive means weak or mixed curves; inactive means no such curve, though single readings can be large; an effect the other way counts as inactive or inconclusive.
On the % scale 0 is the no-effect control and ±100 the full control effect.

In the case of `CCn1nc(Cc2ccccc2)cc1C1CCN(C[C@H]2C[C@H](N(C)[C@@H](C(=O)O)C(C)C)C[C@@H]2c2cccc(F)c2)CC1`, the Potency result in experiment [1], in experiment [2], in [3], in [4] and in experiment [7] was “inactive” in each case. In addition, the molecule was classed as inactive in [5], in experiment [6] and in experiment [8].
For `Cc1ccc2ccccc2c1[N+](=O)[O-]`, the Potency result in [1], in experiment [3], in experiment [4], in experiment [9] and in experiment [7] was “inactive” each time. Further, the molecule was classed as inactive in experiment [5], in experiment [6] and in [8].
`Cc1cc(C)c(C)c(O)c1`: the Potency result in experiment [1], in experiment [2], in [10], in [4] and in experiment [7] was “inactive” in each case. Besides, the molecule was classed as inactive in experiment [5], in experiment [6] and in experiment [8].
Consider `C/C(=C(\CCO)SS/C(CCO)=C(\C)N(C=O)Cc1cnc(C)nc1N)N(C=O)Cc1cnc(C)nc1N`, for which the Potency result in experiment [1], in experiment [2], in experiment [10], in experiment [4], in experiment [9] and in experiment [7] was “inactive” each time. The outcome in experiment [5], in [6] and in experiment [8] was inactive.
For the molecule `CCCCCCCCOCCCN`, the Potency entry in experiment [1], in experiment [2], in experiment [10], in [4] and in experiment [7] was “inactive” throughout. The molecule was called inactive in experiment [5], in experiment [6] and in experiment [8].
With `CC(CCl)OC(C)CCl` (stereo not given), the Potency result in experiment [1], in [2], in experiment [10], in experiment [4], in [9] and in experiment [7] was “inactive” throughout. Also, the outcome in experiment [5], in experiment [6] and in experiment [8] was inactive.
`COC(=O)/C=C/C(C)=C\C=C\C(C)=C\C=C\C=C(C)\C=C\C=C(C)\C=C\C(=O)O`: the Potency result in experiment [1], in [2], in experiment [10], in experiment [4] and in experiment [7] was “inactive” each time. The molecule was classed as inactive in experiment [5], in [6] and in experiment [8].
As for `Clc1cc(Cl)c2c(c1)N=C1CCCCCN1C2`, the Potency result in experiment [1], in [2], in experiment [10], in experiment [4] and in [7] was “inactive” throughout. Moreover, the outcome in experiment [5], in [6] and in experiment [8] was inactive.
In the case of `Cc1cc(SC2=C(O)C[C@@](CCc3ccc(N)cc3)(C(C)C)OC2=O)c(C(C)(C)C)cc1CO`, the Potency result in experiment [1], in [2], in experiment [10], in experiment [4] and in [7] was “inactive” in each case. Besides, the result in [5], in experiment [6] and in [8] was inactive.
Consider `OCCCO`, for which the Potency result in experiment [1], in [2], in [10] and in experiment [7] was “inactive” each time. The molecule was classed as inactive in experiment [5], in experiment [6] and in [8].
Take `O=C(O)c1cccc(C(=O)O)c1C(=O)O`: the Potency entry in [1], in experiment [2], in experiment [3], in experiment [4] and in experiment [7] was “inactive” each time. The call in experiment [5], in experiment [6] and in experiment [8] was inactive.
Take `C/C(=C\C(C)CC(C)CC(C)C)C1CC(=O)OC1=O` (stereo not given): the Potency result in experiment [1], in [2], in experiment [10], in experiment [4], in [9] and in experiment [7] was “inactive” throughout. Moreover, the result in experiment [5], in experiment [6] and in experiment [8] was inactive.
In the case of `CCC(C)CCCC(C)(C)O` (stereo not given), the Potency result in experiment [1], in experiment [2], in experiment [4] and in experiment [7] was “inactive” in each case. Moreover, the molecule was called inactive in experiment [5], in experiment [6] and in experiment [8].
Consider `C=CC(O)CCCCC` (stereo not given), for which the Potency result in experiment [1], in [2], in experiment [3] and in experiment [7] was “inactive” throughout. In addition, the result in experiment [5], in experiment [6] and in experiment [8] was inactive.
Regarding `O=[N+]([O-])c1ccccc1CCO`, the Potency entry in [1], in experiment [2], in [4], in [9] and in experiment [7] was “inactive” in each case. The result in experiment [5] and in experiment [8] was inactive.
On to `O=C(Cl)c1cc(Cl)cc(Cl)c1`, for which the Potency entry in experiment [1], in [2], in experiment [4] and in experiment [7] was “inactive” in each case. The result in experiment [5], in [6] and in experiment [8] was inactive.
On to `COc1ccc(/C=C/S(=O)(=O)NC(=O)c2ccc(C)cc2Cl)cc1`, for which the values for the Potency in experiment [1], in [2] and in experiment [9] were 30.6 µM (active), 21.7 µM (active) and 61.1 µM (active), respectively. Also, the Potency result in [10], in experiment [4] and in [7] was “inactive” in each case. For the same molecule, the result in experiment [5] and in experiment [8] was inactive.
Regarding `C=C(C)C(=O)OCCCCCCCCCCOC(=O)C(=C)C`, the Potency entry in [1], in experiment [2], in [10], in [4] and in experiment [7] was “inactive” in each case. Moreover, the result in experiment [5], in [6] and in experiment [8] was inactive.
Regarding `C/C=C1\[C@H]2C=C(C)C[C@]1(N)c1ccc(=O)[nH]c1C2`, the Potency result in experiment [1], in experiment [2], in experiment [10], in [4] and in experiment [7] was “inactive” in each case. In addition, the outcome in [5], in experiment [6] and in experiment [8] was inactive.
Turning to `CC(C)(C)N`, the Potency result in experiment [1], in experiment [2], in experiment [10], in experiment [4], in [9] and in [7] was “inactive” throughout. Besides, the call in experiment [5], in experiment [6] and in experiment [8] was inactive.
Consider `Cc1c(Nc2ncccc2C(=O)O)cccc1C(F)(F)F`, for which the Potency entry in [1], in experiment [2], in experiment [10] and in experiment [4] was “inactive” in each case. In addition, the Potency in experiment [9] is 9.02 µM (active). Further, the fluorescence, relative to Rose Bengal in [5] was 0.539% [at 18.6 µM]. In addition, the fluorescence, % of fluorescein control in experiment [6] is -0.0599% [at 18.6 µM]. Moreover, in [7], the fluorescence, % of triamterene is 0.0756% [at 18.6 µM]. Moreover, the fluorescence, % of fluorescent control in experiment [8] was 0.0414% [at 18.6 µM].
Regarding `Cc1cc(C)n(CO)n1`, the Potency entry in experiment [1], in [2], in experiment [10], in experiment [4], in [9] and in [7] was “inactive” each time. In addition, the molecule was called inactive in [5] and in experiment [8].
As to `O=C(OC1C[C@H]2CC[C@@H](C1)[N+]21CCCC1)C(O)(c1ccccc1)c1ccccc1` (stereo not given in full), the Potency result in experiment [1], in experiment [2], in experiment [4], in [9] and in experiment [7] was “inactive” in each case. For the same molecule, the molecule was classed as inactive in experiment [5], in experiment [6] and in [8].
`CC1(COc2ccc(CC3SC(=O)NC3=O)cc2)CCCCC1` (stereo not given): the Potency is 33.5 µM (active) in experiment [1], 26.6 µM (active) in [3] and 6.68 µM (active) in experiment [9]. Further, the Potency entry in [2] and in experiment [7] was “inactive” each time. In addition, the molecule was called inactive in experiment [5], in [6] and in experiment [8].
Take `C=C[Si]1(C)O[Si](C)(C=C)O[Si](C)(C=C)O[Si](C)(C=C)O1` (stereo not given): the Potency entry in experiment [1], in experiment [2], in [3] and in experiment [7] was “inactive” throughout. For the same molecule, the result in experiment [5], in [6] and in experiment [8] was inactive.
Consider `C=C[Si](OCC)(OCC)OCC`, for which the Potency entry in [1], in [3], in experiment [10], in experiment [4] and in experiment [7] was “inactive” in each case. In addition, the result in experiment [5], in experiment [6] and in experiment [8] was inactive.
`COc1cc(C)c(Cc2cnc(N)nc2N)cc1OC`: the Potency result in experiment [1], in experiment [2], in experiment [10], in experiment [4] and in experiment [7] was “inactive” each time. Further, the call in experiment [5] and in experiment [8] was inactive.
Consider `[O-][n+]1ccc(Cl)cc1`, for which the Potency result in [1], in experiment [2], in experiment [10], in experiment [4] and in [7] was “inactive” in each case. Besides, the outcome in experiment [5], in [6] and in [8] was inactive.
For `CC(C)=CCCC(C)C=O` (stereo not given), the Potency entry in [1], in [2], in experiment [10], in [4] and in experiment [7] was “inactive” throughout. In addition, the molecule was classed as inactive in experiment [5], in experiment [6] and in experiment [8].
